Our source for the Potency values is PubChem BioAssay (NCATS).

Values without a mark were called inactive. Active and inactive are the calls of the source. Rule as the data show it: active = potency below about 10 µM; inactive = the rest.
Potency is read from the fitted curve at half-maximal effect.

Sequence of Lysosomal acid glucosylceramidase (Homo sapiens) (P04062 whole entry, looked up): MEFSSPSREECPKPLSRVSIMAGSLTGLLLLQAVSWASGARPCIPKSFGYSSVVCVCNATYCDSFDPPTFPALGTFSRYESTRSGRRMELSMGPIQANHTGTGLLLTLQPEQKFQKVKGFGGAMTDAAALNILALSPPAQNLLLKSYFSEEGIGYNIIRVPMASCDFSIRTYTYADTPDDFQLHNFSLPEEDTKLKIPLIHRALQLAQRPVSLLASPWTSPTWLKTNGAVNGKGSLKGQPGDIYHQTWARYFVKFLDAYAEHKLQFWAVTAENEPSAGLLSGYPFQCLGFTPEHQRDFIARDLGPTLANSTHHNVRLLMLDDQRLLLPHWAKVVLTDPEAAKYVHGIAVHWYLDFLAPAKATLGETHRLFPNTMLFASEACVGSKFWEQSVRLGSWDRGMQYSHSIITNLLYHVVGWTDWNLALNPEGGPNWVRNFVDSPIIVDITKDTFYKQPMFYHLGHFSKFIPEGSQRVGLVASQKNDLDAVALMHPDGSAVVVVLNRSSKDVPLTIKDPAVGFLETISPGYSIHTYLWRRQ

In the test the target is Lysosomal acid glucosylceramidase (Homo sapiens) (UniProt P04062). Description: Glucocerebrosidase-p2 (AID 348). The note with it: purified GBA, blue fluorogenic substrate, 40 min. From the text:
Beta-glucocerebrosidase catalyzes the hydrolysis of beta-glucocerebroside to glucose and ceramide. The inherited deficiency of beta-glucocerebrosidase results in Gaucher disease, which is characterized by a wide variety of symptoms including hepatosplenomegaly, anemia, thrombocytopenia, bony lesions and bone marrow infiltration with characteristic storage cells, known as Gaucher cells. There are also forms of the disorder affecting the central nervous system. Patients with the same genotypes can manifest with diverse clinical presentations and it is believed that improper folding and trafficking of beta-glucocerbrosidase may contribute to the phenotypes observed.
Low molecular weight molecules, acting as chaperones, may potentially restore trafficking of misfolded beta-glucocerebrosidase from the endoplasmic reticulum to the lysosomes, thereby enhancing functional lysosomal beta-glucocerebrosidase activity.
Using normal beta-glucocerebrosidase, an assay was developed to screen for small molecule inhibitors that could potentially act as molecular chaperones on the mutant forms [developed with NIH investigator Dr. Ellen Sidransky#s laboratory]. Two pro-fluorescent substrates were chosen for two screens against a small molecule library. One beta-glucocerebrosidase assay used Resorufin beta-D-Glucopyranoside (Marker Gene Technology Inc.), generating a red fluorescent product. The second assay used […] fluorescent product. The Km for the Resorufin beta-D-Glucopyranoside and Fluorescein di-beta-D-Glucopyranoside were determined to be 71.2 uM and 855 uM, respectively. The IC50 values of Conduritol B Epoxide, a known glucocerebrosidase inhibitor, were determined to be 87.5 uM and 117 uM, respectively. The use of two difference pro-fluorescent substrates in the screens helped to eliminate false positives. All compounds were screened in a titration series resulting in AC50s (e.g., IC50s or EC50s). Data normalization and AC50 calculations were accomplished using GeneData software.
NCGC Assay Protocol Summary
Both enzyme and substrate were diluted in buffer composed of 50mM citric acid/KH2PO4, 10mM sodium taurocholate and 0.01% tween-20 at pH 5.9. The final concentration of the enzyme was 0.2 nM in both assays. The compound library was titrated in 7 to 15 concentrations for the primary screens with a final concentration ranging from 0.6 nM to 50 uM. This particular assay protocol is for the "blue" substrate, and it was performed in 1536-well plate format as follows:
Blue fluorescence substrate assay:
1 uL substrate (final concentration of 80 uM)
Incubate at room temperature (RT) for 40 minutes
3 uL stop solution (1 M NaOH and 1 M glycine in water)
Read the plate in Viewlux plate reader (Ex=365(10) and Em=440(10)).
As to `O=C(O)Cc1ccc([N+](=O)[O-])cc1[N+](=O)[O-]`, the Potency is above 11.4 µM.

Regarding `c1ccc(C[N+]23CN4CN(CN(C4)C2)C3)cc1`, the Potency was above 11.4 µM.

For the compound `Oc1ccc(CCNCc2cc3c(cc2Br)OCO3)cc1`, the Potency was above 11.4 µM.

As for `NC(=O)c1ccc(C(=O)Nc2ccc([As](=O)(O)O)cc2)cc1`, the Potency was above 11.4 µM.

On to `CS(=N)(=O)CC[C@H](N)P(=O)(O)O` (stereo not given in full), for which the Potency was above 11.4 µM.

Regarding `C[C@@H]1CC[C@@H]2N(C1)C[C@H]1[C@@](O)([C@H](O)C[C@]3(O)[C@H]4CC[C@H]5[C@]6(O)O[C@]4(C[C@]13O)[C@@]5(C)CC[C@@H]6O)[C@@]2(C)O`, the Potency was above 11.4 µM.

Consider `O=C(O)C[C@H]1OCC=C2CN3CC[C@@]45C6=CC(=O)C(=O)C([N+](=O)[O-])=C6N[C@H]4[C@H]1[C@H]2C[C@@H]35`, for which the Potency is above 11.4 µM.

Take `O=C(O)c1cc(N=Nc2ccc([As](=O)(O)O)cc2)ccc1O`: the Potency was above 11.4 µM.

`COC(=O)c1c(C)ccc2c(O)c3c(cc12)C(=O)c1c2c(cc(O)c1C3=O)[C@@]1(C)O[C@@](C)(O2)[C@@H](O)[C@H](N(C)C)[C@H]1O`: the Potency is above 11.4 µM.

In the case of `N=C(N)SCc1ccc(Cl)c2ccccc12` (tested in a mixture with another compound), the Potency is above 11.4 µM.

Regarding `O=C(O)c1cccc([As]=[As]c2cccc(C(=O)O)c2)c1` (stereo not given), the Potency was above 11.4 µM.

Consider `CC(C)CC(=O)C[C@H](O)C(Cl)(Cl)Cl`, for which the Potency was above 11.4 µM.

Regarding `C[C@H]1CC[C@@]2(NC1)O[C@@H]1C[C@@H]3[C@@H]4CC=C5C[C@@H](O)CC[C@]5(C)[C@@H]4CC[C@]3(C)[C@H]1[C@@H]2C`, the Potency is above 11.4 µM.

`COc1cc2ccccc2c2cc([N+](=O)[O-])oc12`: the Potency was above 11.4 µM.

On to `O=C(O)[C@@H](O)[C@@H](O)[C@@H]1[O][Sb][O][C@@H]1CO`, for which the Potency was above 11.4 µM.

For the compound `CCOC(=O)[C@@H]1[C@@H]2c3ccccc3-c3ccccc3[C@H]2C[C@H]1O`, the Potency is above 11.4 µM.

`FC(F)(F)c1nc2ccc(SSc3ccc4nc(C(F)(F)F)[nH]c4c3)cc2[nH]1`: the Potency is above 11.4 µM.

With `COc1cccc2c1C(=O)c1c(O)c3c(c(O)c1C2=O)C[C@](O)(/C(C)=N\O)C[C@@H]3O[C@H]1C[C@H](N)[C@@H](O)[C@H](C)O1`, the Potency is above 11.4 µM.

Consider `CC(=O)O/C(=C1/C[C@H]2[C@@H]3CC=C4C[C@@H](OC(C)=O)CC[C@]4(C)[C@@H]3CC[C@]2(C)C1=O)C(F)(F)F`, for which the Potency was above 11.4 µM.

As to `C[C@H](Br)CN(C[C@H](C)Br)c1ccc2c(c1)Cc1ccccc1-2`, the Potency is above 11.4 µM.

Consider `NC(CCl)=N[C@H]1CN2CCC1CC2`, for which the Potency was above 11.4 µM.

In the case of `c1cc(CCN2CCCCC2)ccn1`, the Potency is above 11.4 µM.

As to `O=C(O)[C@H]1[O][Sb][O][C@@H](C(=O)O)C1O` (stereo not given in full), the Potency is above 11.4 µM.

Regarding `Cc1c([C@@H](C)[C@H]2NC[C@H](C)C[C@@H]2O)ccc2c1C[C@@H]1[C@H]2CC=C2C[C@@H](O)CC[C@@]21C`, the Potency was above 11.4 µM.

Consider `O=C(O)/C=C\c1ccc[c]([Sb](=[O])([OH])[OH])c1`, for which the Potency was above 11.4 µM.

With `COC(=O)[C@@H]1c2cc3c(c(O)c2[C@@H](O)C[C@]1(C)O)C(=O)c1c(O)cc2c(c1C3=O)O[C@H]1O[C@@]2(C)[C@@H](O)[C@H](N(C)C)[C@H]1O`, the Potency was above 11.4 µM.

On to `C[C@H](Br)C(=O)N[C@H](CO)C(=O)O`, for which the Potency was above 11.4 µM.

Take `CC(=O)OC1=CC2=CC[C@H]3[C@H]4CCC(=O)[C@@]4(C)CC(=O)[C@]3(S)[C@]2(C)CC1`: the Potency is above 11.4 µM.

For `O=C(Oc1ccc(S(=O)(=O)F)cc1F)c1ccccc1Cl`, the Potency is above 11.4 µM.

Regarding `c1ccc2c(c1)Sc1ccccc1N2C[C@H]1CN2CCC1CC2`, the Potency was above 11.4 µM.

With `O=[As](O)(O)c1ccc(Cc2ccc([As](=O)(O)O)cc2)cc1`, the Potency is above 11.4 µM.

`C[C@@H]1O[C@@H](O[C@H]2C[C@@H](O)[C@@]3(CO)[C@H]4[C@H](O)C[C@]5(C)[C@@H](C6=CC(=O)OC6)CC[C@]5(O)[C@H]4CC[C@@]3(O)C2)[C@@H](O)[C@H](O)[C@H]1O`: the Potency is above 11.4 µM.

On to `N#Cc1cccc(NC(=O)N2CCCC3(CCN(C(=O)Oc4ccccc4)CC3)C2)c1`, for which the Potency is above 11.4 µM.

As for `C[C@]12CC[C@@H]3[C@H](CCC4=CC(=O)CC[C@]43C)[C@]1(O)CC[C@@]2(O)C(=O)CO`, the Potency was above 11.4 µM.

Regarding `COc1cc2c(cc1OC)[C@]13CC[N@+]4(C)CC5=CCO[C@H]6CC(=O)N2[C@@H]1[C@@H]6[C@@H]5C[C@]34O`, the Potency was above 11.4 µM.

`O=C(O)CN1C(=O)CN=C(c2ccccn2)c2cc(Cl)ccc21`: the Potency is above 11.4 µM.

Turning to `O=C(O)[C@H]1C2c3ccccc3C(c3ccccc32)[C@@H]1C(=O)NCC1CC1`, the Potency was above 11.4 µM.

Consider `CO[C@@H]([CH2][Hg])CN1C(=O)c2ccccc2S1(=O)=O.Cn1c(=O)c2nc[nH]c2n(C)c1=O`, for which the Potency is 1.86 µM (active).

In the case of `Cc1nc2ccccc2cc1C[N+]12CN3CN(CN(C3)C1)C2`, the Potency is above 11.4 µM.

In the case of `C[C@H](CN(C)C)C(C#N)(c1ccccc1)c1ccccc1`, the Potency is above 11.4 µM.
